The sample as a whole holds a higher share of hits than the screen did.
KDM5B inhibitor: Primary screen for KDM5B Histone Demethylases FDH-coupled qHTS | Lysine-specific demethylase 5B (Homo sapiens), Q9UGL1 | KDM5B demethylase, FDH-coupled NADH fluorescence (FDH is formaldehyde dehydrogenase) | Potency, µM (series often up to 57.7 µM), actives largely listed as inhibitors | 220,000 tested, 2.6% active | AID 1347165, 2019; active means well fitted inhibition curve with a large enough effect; further: 0% is about no effect; nearly all actives have a fitted effect of over 70% in size
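Compound dilutions met 200 nM (final) KDM5BΔAP for 10 min at room temperature before substrate addition. The substrate mix held 12.5 µM H3K4me3 with cofactors 25 µM α-ketoglutarate and 50 µM Fe²⁺. NADH signal gain over 30 min defined activity.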
The depositor's hits bear a star; i = inactive. Potency means the concentration at half of the fitted maximal effect.

SMILES	KDM5B inhibitor
O=C(c1ccc(-c2ccco2)cc1)N1CCOc2ccc(CN3CCN(c4ccccn4)CC3)cc2C1	28µM*
Cc1ccc(C2CC(=O)c3cn4nc(C(F)(F)F)nc4nc3C2)cc1 (stereo not given)	i
O=C1c2cc(N3CCOCC3)nc(-c3cnc4[nH]ccc4c3)c2CN1CC1CC1	13µM*
COc1ccc(CCNC(=O)C2CCN(C(=O)c3ccccc3C)CC2)cc1	i
COc1cc(NC(=O)C2CC(=O)N(c3n[nH]c4cccc(F)c34)C2)cc(OC)c1OC (stereo not given)	i
Cc1cccc(C)c1OC1CN(c2cc(C3CC(O)C3)nc(N)n2)C1 (stereo not given)	i
C#CCNC(=O)CN1CCN(C(=O)c2ccc(F)cc2)CC1	i
CN(C)C(=O)c1ccc(OC2CCN(C(=O)c3ccccc3)CC2)nc1	i
COc1cc(CNC2CCCC2)ccc1OCc1ccccc1	i
NC(=O)c1cccc(-c2ncc3c(n2)OCCN(c2ccccc2)C3=O)c1	i
Cc1nc2sc3c(c2c(-c2ccccc2)c1C(N)=O)CCCC3	i
O=C(C1CCCCC1)N1CC[C@H](c2nnc(-c3cccnc3)o2)C1	i
COc1cccc(C(=O)N2CCC3(CC2)NC(=O)N(Cc2ccccc2)C3=O)c1	i
O=C(NCCCN1CCCc2ccccc21)C1Cn2cccc2C(=O)N1Cc1ccccc1 (stereo not given)	i
COc1cc(OC)c(OC)cc1/C=C1\Oc2cc(OC(=O)C(C)(C)C)ccc2C1=O	i
CCCCCn1nc(C(=O)N(CC)Cc2nc3ccccc3c(=O)[nH]2)c2ccccc2c1=O	i
COc1cccc(-c2cc3c(=O)n(CC(O)c4ccccc4)ccn3n2)c1 (stereo not given)	28µM*
O=C(COC(=O)c1ccc2c(c1)NC(=O)CS2)NCc1cccs1	i
Nc1c(Cl)cc(NC(=O)c2cnc3ccccc3n2)cc1Cl	i
CCc1nc2c(c(-c3ccc(OC)cc3)n1)CN(C(=O)c1ccc(OC)cc1)CC2	i
c1ccc(-c2c(-c3ccccc3)n(-c3ccccc3)c3ccccc23)cc1	i
CC1=CCC(/C=N/NC(N)=O)CC1 (stereo not given)	i
COc1ccc(CN2CC[C@H](c3nc4ccc(OC)cc4[nH]3)C2)cc1	i
Cn1c(CNC(=O)c2ccc3nccn3c2)nc2cc(C(F)(F)F)ccc21	20µM*
NC(=O)CN1CCC(C(=O)NCc2cn3cccnc3n2)CC1	28µM*
SMILES	KDM5B inhibitor
CC(C)C(NC(=O)Cn1cnc2c1c(=O)n(C)c(=O)n2C)c1ccccc1 (stereo not given)	i
COc1ccc(-c2[nH]nc3ncc(C(=O)N4CCN(Cc5ccccc5)CC4)nc23)c(C)c1	i
CC(C)c1ccc(CC(=O)N2CCCc3ncc(C(=O)NCCN(C)C)cc32)cc1	i
Cn1nc(NC(=O)CSc2ccccc2)c2c(N3CCOCC3)cccc21	i
CCNc1c(NC(=O)Nc2cccc(C)c2C)c(=O)oc2ccccc12	i
COc1cncc(Nc2cnc3ccc(-c4cccc(CO)c4)nn23)c1	i
Cc1ccc2nc(C)c(C(=O)NCC(F)(F)F)cc2c1	i
Cc1ccc(OCCNC(=O)c2ccc3c(c2)NC(=O)CS3)cc1	i
COC(=O)c1ccn(Cc2ccccc2Br)n1	i
Cc1noc(C)c1-c1cc2cc(CO)oc2c(-c2cccc(OC(C)C)c2)n1	25µM*
O=C(Nc1cccc(Br)c1)c1ccc2c(c1)CCC2	i
CC(C)C(=O)N1CCC(Oc2cnc3c(ccn3-c3cncnc3)c2)CC1	i
COc1cccc(CNC(=O)c2cccc3ccccc23)c1	i
O=C(Nc1ccc(F)cc1F)C1=C(N2CCOCC2)c2ccccc2S1(=O)=O	i
C#CCNC(=O)c1ccc2ccccc2n1	i
Cc1cc(Br)ccc1-c1ccc(C=O)o1	i
CC(NC(=O)c1n[nH]c(=O)c2ccccc12)c1ccc(F)c(F)c1 (stereo not given)	i
CC(C)(C)NC(=O)COc1ncnc2ccccc12	i
CCN(CC)c1ccc(/C=N/NS(=O)(=O)c2ccccc2)cc1	i
Cc1ccc(-c2ccc3nnc(CNC(=O)C4CC4)n3n2)cc1	14µM*
O=S(Cc1ccc(Cl)cc1)Cc1cccc2ccccc12 (stereo not given)	i
OC(CNC(=S)Nc1ccc(Cl)cc1Cl)COCc1ccco1 (stereo not given)	i
O=C(NCCN1CCN(C(=O)c2ccc(Cl)cc2)CC1)c1ccc(Cl)cc1	i
COc1ccc(-c2nc(N3CCOCC3)cc3c2CN(Cc2ccccc2)C3=O)cc1OC	i
CCC1Oc2ccc(NC(=O)c3ccc(OC)c(OC)c3)cc2CN(Cc2ccc(Cl)cc2)C1=O (stereo not given)	28µM*
SMILES	KDM5B inhibitor
Cc1ccc(Cl)cc1-n1nc(-c2c(C)nc3scc(CC(=O)NCC(C)C)n3c2=O)cc1C	22µM*
CCc1ccc(C(=O)N(C)C)cc1	i
O=C(c1cc(F)ccc1F)N1CC(Oc2ccc(-c3nc(-c4ccccc4)no3)cc2)C1	i
Cc1noc(C)c1CC(=O)N1CCCC2(C1)Nc1cccnc1NC2=NC1CCCC1 (stereo not given)	25µM*
O=C(Nc1nc(-c2ccc(Cl)s2)cs1)C1CC1	i
CC1=C[C@@H](CNC(=O)COc2ccccc2)[C@H](C(C)C)C[C@H]1CC(=O)N1CCN(C)CC1	i
CC(=O)N1C[C@@H]2CCCN3CCC[C@@H]([C@H]23)[C@H]1CCCC(=O)N1CCN(C)CC1	25µM*
CC(C(=O)NCc1ccc(Cl)cc1)N1CCCC(C(F)(F)F)C1 (stereo not given)	i
O=C(COc1ccc(Cl)cc1)N(CCCN1CCOCC1)c1nc2ccccc2s1	i
COc1ccc(C(NC(=O)COc2ccccc2)c2nccn2C)cc1 (stereo not given)	i
CC(C)c1nc(C(=O)N2CCc3onc(-c4ccccc4F)c3C2)cs1	i
CCOc1ccc(-c2nc(CSCC(=O)NCC(OCC)OCC)c(C)o2)cc1	i
O=C(NC(c1ccccc1)c1ccccc1)c1cnc2c(c1)N(C(=O)Cc1ccc(O)cc1)CCC2	i
NC(=O)c1cc(-c2cc(NCc3cccnc3)nc3[nH]ccc23)ccc1F	25µM*
Cc1ccc(C)c(NS(=O)(=O)c2ccc(N3CC(C(=O)O)CC3=O)cc2)c1 (stereo not given)	i
COc1ccc(-n2c(SCC3CCCCO3)nnc2-c2ccccc2OC)cc1 (stereo not given)	i
CC(=O)c1ccc(C(=O)N(CCCN(C)C)c2nc3ccc(Br)cc3s2)cc1	i
O=C(NCc1cccs1)c1nc(-c2ccccc2)c2ccccn12	11µM*
COc1ccc(CCNC(=O)Cc2c(C)c3c(OC)cc(C)cc3oc2=O)cc1	i
Cc1ccc(N2C(=O)N(CC(=O)NCc3ccccc3)c3ccccc3S2(=O)=O)c(C)c1	i
COCCNC(=O)c1ccc2c(c1)N(C)C(CC(=O)N1CCC(C)CC1)CO2 (stereo not given)	20µM*
COc1ccc(OC)c2sc(N3CCN(C(=O)C4CCCCC4)CC3)nc12	i
CC(C)NC(=O)c1ccnc(-c2ccccc2S(=O)(=O)NC(C)(C)C)c1	i
Cc1cc(C(=O)NCc2ccc(Cl)cc2)n(-c2ccccc2)n1	i
Cc1ccc(Cn2c(N3CCN(Cc4cccc5ccccc45)CC3)nc3c2c(=O)[nH]c(=O)n3C)cc1	i

Screens as filed in PubChem.
